Shown are actives, neighbours in structure and some others; about 19% of the full set was active somewhere.
IL-1B inflam inh = qHTS for Inhibitors of Inflammasome Signaling: IL-1-beta AlphaLISA Primary Screen. THP-1 LPS/ATP IL-1B secretion, AlphaLISA, 16 h; active compounds read low. 4.7% of 360,000 active. activity change, % at 57.5 µM; in the data active = activity change below about -50%; inconclusive = mostly about -30% to -49%
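Secreted IL-1B measured by AlphaLISA bead assay after 16 h compound exposure of THP-1 cells; compounds (final up to 57.5 uM) added 1 h before LPS (250 ng/mL) and ATP (1.25 mM) stimulation; lower signal means less secretion.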
DT40 TDP1 no CPT = qHTS for Inhibitors of human tyrosyl-DNA phosphodiesterase 1 (TDP1): qHTS in cells in absence of CPT; DT40 Tdp1-/- hTDP1 cells, no CPT, ATP luminescence, 48 h; Potency, µM (titrated, usually from 46.2 µM), without a hit: at the top dose activity change, negative = growth inhibition, most hits filed as inhibitors; 15% of 420,000 active; also: potency is read from the fitted curve at half-maximal effect; nearly all actives have a fitted effect of over 55% in size
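Stably hTDP1-transfected Tdp1-null chicken DT40 cells were treated with library compounds minus camptothecin and grown for at least 48 hr at 37 °C, after which cellular ATP was quantified by luminescence.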
ELG1 DNA repair = qHTS screen for small molecules that inhibit ELG1-dependent DNA repair in human embryonic kidney (HEK293T) cells expressing luciferase-tagged ELG1; Potency, µM (series often up to 46.1 µM), without a hit: at the highest dose activity change, negative = inhibition, actives largely listed as inhibitors; 2.3% of 330,000 active; HEK293T ELG1-luciferase reporter, luminescence, 16 h; DNA damage induced by 5-fluorouridine; also: potency is read from the fitted curve at half-maximal effect; nearly all actives have a fitted effect of over 55% in size
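In this reporter screen, reduction of luminescence relative to DMSO vehicle indicated activity. Compounds and 5-fluorouridine were added together to 2,000 cells per well, incubated for 16 hr at 37 °C, then developed with ONE-Glo.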
DT40 TDP1 CPT = qHTS for Inhibitors of human tyrosyl-DNA phosphodiesterase 1 (TDP1): qHTS in cells in presence of CPT. chicken DT40 Tdp1-/-;hTDP1 cells + 20 nM CPT, ATP luminescence, 48 h. Potency, µM (titrated, usually from 46.2 µM), for the others: at the highest dose activity change, negative = growth inhibition, hits mostly inhibitors. 12% of 420,000 active. AID 686979, 2013; also: potency is read from the fitted curve at half-maximal effect; nearly all actives have a fitted effect of over 55% in size
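Cell growth measured by CellTiter-Glo luminescence after a minimum 48 h, 37 C compound exposure with 20 nM CPT in Tdp1-knockout DT40 cells stably expressing hTDP1, seeded 400/well; qHTS titration format.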
HT1080NT lethal = qHTS for induction of synthetic lethality in tumor cells producing 2HG: qHTS for the HT-1080-NT fibrosarcoma cell line | 1.6% of 360,000 active | HT-1080-NT fibrosarcoma viability, CellTiter-Glo ATP luminescence, 48 h | Potency, µM (titrated, usually from 46.1 µM), inactives show top-dose activity, negative = less viability, hits mostly cytotoxic | AID 686970, 2013;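 also: NT is the 2HG producing partner of a matched IDH1 knockdown line; potency is read from the fitted curve at half-maximal effect; 0% = DMSO-treated cells and -100% = media-only wells without cells; nearly all actives have a fitted effect of over 55% in size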
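Viability by CellTiter-Glo luminescence after 48 h compound exposure at 37C of HT-1080-NT cells (750/well, RPMI, 5% FBS). % activity scaled between DMSO wells and medium-only wells, then curve-fitted and categorized by curve class.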
HT1080 IDH1KD tx = qHTS for induction of synthetic lethality in tumor cells producing 2HG: qHTS for the HT-1080-IDH1KD cell line. HT-1080 IDH1 knockdown viability, ATP luminescence, 48 h. Potency, µM (highest dose often 46.1 µM), for inactives: at the highest dose activity, negative = toxicity, most hits filed as cytotoxic. 2% of 360,000 active;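 also: potency is read from the fitted curve at half-maximal effect; 0% = DMSO wells and -100% = cell-free medium wells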
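% activity derives from luminescence (CellTiter-Glo), normalised to DMSO and no-cell wells. HT-1080-IDH1KD cells, 750/well, had 48 h compound exposure at 37 °C.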
* marks the source's active call; other numbers are inactive results; ? = inconclusive; nt = no result shown; [ ] = dose if it differs, or a comment. Unless noted, calls follow the shape of the dose curve; as a rule, active = well fitted curve in the direction sought with a large enough effect; inconclusive = small, poorly fitted or top-dose-only effect, or another doubt; inactive = no such curve, though single readings can be large; an effect the other way counts as inactive or inconclusive. Unless noted, % is scaled to controls: 0 for no effect and ±100 for the full control effect.

SMILES	IL-1B inflam inh	DT40 TDP1 no CPT	ELG1 DNA repair	DT40 TDP1 CPT	HT1080NT lethal	HT1080 IDH1KD tx
CCOC(=O)c1ccc(Nc2c(-c3ccc(O)c(OC)c3)nc3nc[nH]n23)cc1	nt	16µM*	nt	12µM*	nt	nt
Nc1c(C(=O)NC2CC2)c2nc3ccccc3nc2n1-c1ccc2c(c1)OCO2	-51*	?	16µM*	?	-2%	-3%
COC1=CC(=O)OC(c2ccco2)C1 (stereo not given)	-4	0%	nt	-3%	26%	29%
COc1cccc(CNC(=O)COc2cccc3c2OC(C)(C)C3)c1	?	8%	-11%	-23%	0%	1%
Cc1cscc1-c1ccc(C(=O)Nc2c(C)cccc2C)o1	?	4.6µM*	nt	3.7µM*	-29%	?
O=C(Nc1ccc2oc(-c3ccccc3)nc2c1)c1cccs1	-19	?	?	?	-16%	-10%
C=CCn1c(SCC(=O)/C(C#N)=C(\C)N)nc2sc(CC)cc2c1=O	?	21µM*	?	21µM*	-2%	-17%
COC(=O)c1c(C)oc2ccc(N(C(C)=O)S(=O)(=O)c3ccccc3)cc12	-2	-105%	-22%	15µM*	-9%	?
Cc1ccc(S(=O)(=O)Nc2cccc(-c3ccc(N4CCCCCC4)nn3)c2)cc1	-18	?	?	?	?	-4%
COc1ccc(-c2nc3cnc(N4CCN(C)CC4)nc3n(Cc3ccc(F)cc3)c2=O)cc1	nt	-24%	nt	?	nt	nt
O=C(CCC(=O)c1cccs1)OCc1ccc([N+](=O)[O-])cc1	8	14%	7%	3%	0%[9.24 µM]	4%
CC(C)N1C(=O)CC(Nc2cccc3cccc(N)c23)C1=O (stereo not given)	-1	21µM*	?	23µM*	1%	3%
CC(=O)O[C@@H]1C[C@H]2C(C)=C[C@H]3OC(=O)[C@@H](C)[C@H]3C[C@H]2[C@]1(C)O	17	3%	-1%	20%	11%	11%
CNc1ncnc2c1ncn2[C@H]1CN(CCN2CCOCC2)C[C@@H](CO)O1	-29	8%	nt	11%	4%	12%
CC(=O)c1cn(CC(=O)Nc2ccccc2Cl)c2ccccc12	32	9.2µM*	-5%	16µM*	1%	?
CC[C@H](C)[C@@H](C(=O)NCCCCCCCCCCC(=O)N1CCNCC1)n1cc(CCCCN=C(N)N)nn1	-1	?	19%	?	7%	10%
CC1CCCN(Cc2cn3c(-c4cccc(Br)c4)nnc3s2)C1 (stereo not given)	nt	?	nt	23µM*	nt	nt
Cc1ccc(S(=O)(=O)NCC(=O)N(CC2CCCO2)C(C(=O)NC2CCCCC2)C(C)C)cc1 (stereo not given)	-5	-29%	1%	-22%	14%	7%
C/C(=N\NC(=O)c1nnn(-c2nonc2N)c1-c1ccc2c(c1)OCO2)c1cccs1	8	?	2%	1.6µM*	-2%	-14%
C=CCn1c(=O)c2ccccc2n2c(SCc3nc4ccccc4s3)nnc12	7	16µM*	?	?	-4%	-6%
CCCCN(C)CCN1C(=O)C2C(C(=O)Nc3ccc(C)cc3)C3C=CC2(O3)C1C(=O)NC1CCCCC1 (stereo not given)	-54*	-22%	21%	0%	-4%	-4%
Cc1nnc(N2CCCC(C(=O)NCc3ccccc3)C2)c2nn(-c3ccccc3)c(C)c12 (stereo not given)	nt	-20%	nt	-8%	nt	nt
